About 83,000 compounds went through this panel and 20% of them were active in at least one assay; those are over-represented in the sample as a whole.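 Step 1: grow cells in 96-well plates. Step 2: add test compound at a single concentration. Step 3: incubate 48 h. Step 4: record percent growth.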 Values without a mark were called inactive. Calls of active or inactive are those of the source. The calls were made as follows: active = growth percent below 10; inactive = the rest.
Assays:
Assay in all cases: NCI-60 one-dose screen, 48 h (100 = growth as untreated, 0 = no growth, -100 = all killed)
Details in all cases: 10 µM unless noted
[1] = system: DU-145 prostate
[2] = system: K-562 leukemia
[3] = system: MALME-3M melanoma
[4] = system: MDA-MB-231 breast
[5] = system: RXF 393 renal
[6] = system: SF-268 CNS
[7] = system: SF-295 CNS
[8] = system: SF-539 CNS
[9] = system: UACC-257 melanoma
[10] = system: M14 melanoma
[11] = system: HCT-15 colon
[12] = system: HT29 colon
[13] = system: SNB-75 CNS
[14] = system: SNB-19 CNS
[15] = system: U251 CNS
[16] = system: PC-3 prostate
[17] = system: SK-MEL-5 melanoma
[18] = system: UACC-62 melanoma
[19] = system: LOX IMVI melanoma
[20] = system: SK-MEL-28 melanoma

| SMILES | growth [1] | growth [2] | growth [3] | growth [4] | growth [5] | growth [6] | growth [7] | growth [8] | growth [9] | growth [10] | growth [11] | growth [12] | growth [13] | growth [14] | growth [15] | growth [16] | growth [17] | growth [18] | growth [19] | growth [20] |
| --- | --- | --- | --- | --- | --- | --- | --- | --- | --- | --- | --- | --- | --- | --- | --- | --- | --- | --- | --- | --- |
| CCN1C(=O)N(CC)C2C1NN=c1s/c(=C3\C(=O)N(C)c4ccccc43)c(=O)n12 (stereo not given) | 11.9% | 9.16% (active) | 40.8% | 33.9% | -14.1% (active) | 70.5% | 7.04% (active) | -24.7% (active) | 94.6% | 43.1% | 22.2% | 11.5% | -10.8% (active) | 37.2% | 34.9% | 35% | 32.8% | 29.1% | 47.7% | 52.6% |
| [2H]C([2H])([2H])Oc1c(F)cccc1/C=C/C(=O)/C=C(O)/C=C/c1cccc(F)c1OC([2H])([2H])[2H] | 103% | 107% | 100% | 109% | 106% | 90.5% | 102% | 101% | 82.7% | 92.9% | 81.4% | 103% | 114% | 94.4% | 87.8% | 88.4% | 101% | 92% | 85.8% | 98.1% |
| CN(C)c1ccc(/C=C/C2=[N+](C)c3ccccc3C2(C)C)cc1 | 25.3% | 14.2% | -6.64% (active) | 3.11% (active) | 39.9% | 20.9% | 0.915% (active) | 16.9% | 12.6% | 18.4% | 39.5% | 12.5% | 36.3% | 13.2% | 19.2% | 4.64% (active) | -4.87% (active) | 9.39% (active) | 15.2% | 35.4% |
| CCCS(=O)(=O)Nc1cccc(Nc2ncnc3cc(NC(=O)CCl)ccc23)c1Cl | -92.8% (active) | 0% (active) | -79.2% (active) | -72.5% (active) | -87.3% (active) | -55.9% (active) | -80.5% (active) | -85% (active) | 10.3% | -43.5% (active) | -26.7% (active) | -63.4% (active) | -93.3% (active) | 0.0363% (active) | -93.3% (active) | -25.7% (active) | -85.3% (active) | -66.2% (active) | -83.9% (active) | -22.8% (active) |

— PubChem BioAssay (NCI)
